Assay outcomes as filed in PubChem.
eIF4H FP inh: inhibitors of RNA binding by human eIF4H. 290,000 compounds, 0.94% hits. eIF4H fluorescence polarization binding assay. AID 2012. inhibition, % at 35 µM. Q15056;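 note: calls also rest on retests at 20 µM and on dose response follow-up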
UBC9 SUMO inh: SUMOylation inhibition; P63279; 290,000 compounds, 0.36% hits; HTRF SUMOylation assay, SAE1/SAE2 + UBC9, in vitro; inhibition, % at 35 µM; in the data active = inhibition above about 50%, passing the limit was not always enough
Target sequence (P63279 whole entry, looked up): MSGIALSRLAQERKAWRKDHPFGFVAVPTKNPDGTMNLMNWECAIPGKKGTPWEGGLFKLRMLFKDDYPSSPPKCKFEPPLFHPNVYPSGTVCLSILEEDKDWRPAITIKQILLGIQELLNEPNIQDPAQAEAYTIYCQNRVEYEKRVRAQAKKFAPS
Efflux pump mplx: inhibitors of Candida antifungal efflux pumps expressed in yeast | inhibition, % at 10 µM | S. cerevisiae Candida pump triplex, Nile Red efflux | 330,000 compounds, 0.44% hits;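 active = plate passing quality check with inhibition over a set limit, or well fluorescence over plate mean plus 4 SD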;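 note: Nile Red retained in pooled yeast measured as flow cytometry median fluorescence; higher means more Nile Red kept so more efflux inhibition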
MLLE-PAM2 inh: blocks PAM2 peptide binding to the PABP1 MLLE domain; P11940; GST-MLLE / FITC-PAM2 fluorescence polarization; inhibition, % at 20 µM; 360,000 compounds, 0.36% hits; AID 588489; in the data active = inhibition above about 35%, passing the limit was not always enough
PABP FP inh: PABP-poly(A) binding inhibition; inhibition, % at 35 µM; 290,000 compounds, 1% hits; P11940; PABP-poly(A) RNA binding, fluorescence polarization;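 note: calls also rest on retests at 20 µM and on dose response follow-up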
ALR H2O2 inh: blocks human ALR sulfhydryl oxidase activity | AID 485317 | 290,000 compounds, 3.8% hits | inhibition, % (concentration not given with the values) | P55789 | purified ALR, DTT oxidation, H2O2 HRP-luminol luminescence;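 active = mean replicate inhibition above about 79%, with every replicate also reaching it, limit read from the data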
Target sequence (P55789 whole entry, looked up): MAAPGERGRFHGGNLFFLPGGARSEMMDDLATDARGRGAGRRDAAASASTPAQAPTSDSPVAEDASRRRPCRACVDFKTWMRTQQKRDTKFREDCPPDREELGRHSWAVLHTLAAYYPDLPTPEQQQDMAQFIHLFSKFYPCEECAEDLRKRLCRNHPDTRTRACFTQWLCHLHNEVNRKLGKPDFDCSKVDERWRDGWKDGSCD
A number is an active result; 0 = inactive; - = not tested or not shown. An excerpt weighted towards active compounds, which were near 4.7% of everything screened. Unless noted, the rule behind the calls is not given here.

SMILES | eIF4H FP inh | UBC9 SUMO inh | Efflux pump mplx | MLLE-PAM2 inh | PABP FP inh | ALR H2O2 inh
O=C(c1ccco1)N1CCN=C1SCc1ccccc1F | 0 | 0 | 0 | 0 | 0 | 95.4
CC(=O)Nc1ccc(S(=O)(=O)NCC(=O)N2CCN(S(=O)(=O)c3cccs3)CC2)cc1 | - | - | 0 | 43 | - | -
Nc1ccc(S(=O)(=O)NCc2ccccn2)cc1 | 0 | 0 | 0 | 0 | 0 | 0
O=C(Nc1ccccc1N1CCCC1)c1cc2ccccc2o1 | 0 | 0 | 0 | 40.7 | 0 | 0
CC(C)Nc1ncnc2[nH]ncc12 | - | - | - | 0 | - | -
COc1cccc(-c2nc(CS(=O)(=O)CC(=O)NC3CCCCCC3)c(C)o2)c1 | 0 | 0 | 0 | 0 | 0 | 98
CCCS(=O)(=O)NC(=O)C1(C)CCN(C(=O)c2cc(C)nn2C(C)(C)C)C1 (configuration not stated) | - | - | - | 0 | - | -
Nc1ccc(S(=O)(=O)Nc2nc3ccccc3o2)cc1 | 55.2 | 0 | 0 | 0 | 29.0 | 0
O=C(Nc1nc2ccc(S(=O)(=O)N3CCCCC3)cc2s1)c1ccncc1 | 0 | 0 | 0 | 0 | 0 | 98
O=C(NC1CCCCC1)C(c1cccnc1)N(C(=O)c1csnn1)c1ccccc1 (configuration not stated) | 0 | 0 | 0 | 0 | 0 | 0
CCn1c(CC(=O)Nc2ccc(C)cc2)nnc1SCC(=O)N1CCOCC1 | 0 | 0 | 0 | 0 | 0 | 0
Cc1cc(C)c(NC(=O)CNC(=O)CN(C)Cc2ccc(Br)s2)c(C)c1 | - | - | 0 | 0 | - | -
CCOC(=O)/C=C(\C)Sc1cc(O)c2ccccc2c1O | 0 | 74.0 | - | 61.6 | 0 | -
CCN(CC(=O)N1CCc2ccccc2C1)S(=O)(=O)c1ccc2ccccc2c1 | 0 | 0 | 0 | 0 | 0 | 0
Cc1ccccc1C(=O)Nc1ccc(C(=O)N/N=C/c2ccc(O)cc2)cc1 | 0 | 0 | 0 | 0 | 0 | 94.9
COc1ccc(Cl)cc1NC(=O)CN(C(=O)c1ccco1)C1CCCCC1 | 0 | 0 | 0 | 35.6 | 0 | 0
O=C(CCNS(=O)(=O)c1ccccc1C(F)(F)F)N1CCN(c2ccccc2O)CC1 | - | - | 0 | 0 | - | 99
CNC(=O)C1CC(=O)N(c2ccc(OCC(=O)Nc3ccccc3)cc2)C1 (configuration not stated) | - | - | - | 0 | - | -
CCCCCc1cc(=O)oc2c(C(CCN3CCCC(C)C3)c3cc(OC)c(OC)c(OC)c3)c(OC)cc(OC)c12 (configuration not stated) | 0 | 0 | 0 | 0 | 0 | 0
O=C(c1ccccc1)N(Nc1ccccc1)c1ccccc1 | 0 | 0 | 0 | 0 | 0 | 76.1
O=C(N/N=C/c1ccc(O)cc1)c1cccc(C(F)(F)F)c1 | 0 | 0 | 0 | 0 | 0 | 97.8
NS(=O)(=O)c1ccc2c(c1)C1C=CCC1C(C1CC=CCC1)N2 (configuration not stated) | 53 | 0 | 0 | 0 | 82 | 0
O=C(Nc1ccccc1)/C(=C/c1cccnc1)NC(=O)c1ccccc1 | 0 | 0 | 0 | 0 | 0 | 0
CC(=O)Nc1ccc(SCC(=O)N2CCN(S(=O)(=O)c3ccccc3)CC2)cc1 | 0 | 0 | 0 | 0 | 0 | 98
O=C(CC(=O)c1cccs1)c1ccncc1 | - | - | - | 0 | - | -
SMILES | eIF4H FP inh | UBC9 SUMO inh | Efflux pump mplx | MLLE-PAM2 inh | PABP FP inh | ALR H2O2 inh
COc1ccccc1NS(=O)(=O)c1ccc(C)c(C(=O)N2CCN(c3ccc(O)cc3)CC2)c1 | - | - | 0 | 0 | - | 99
COc1cccc(N2CCN(c3nc(C)cc(C)c3C#N)CC2)c1 | 0 | 0 | 0 | 0 | 0 | 86
CNC(=O)COc1ccc(Nc2nnc(-c3ccc(C)c(S(N)(=O)=O)c3)c3ccccc23)cc1 | 0 | 0 | 0 | 0 | 0 | 0
CCCCN(C=O)c1c(CC)nc2ccc(C(=O)NCc3ccc4c(c3)OCO4)cn12 | - | - | - | 0 | - | -
Cc1ccc2nc(-c3ccc(Br)o3)oc(=O)c2c1 | 0 | 0 | 0 | 0 | 0 | 89
COc1cc2sc(-c3ccccc3OC)c(-c3ccc(OCCN4CCCCC4)cc3)c2cc1OC | - | - | 0 | 0 | - | 0
Cc1ccc(S(=O)(=O)N2CCCCC2C(=O)O)s1 (configuration not stated) | 0 | 0 | 0 | 0 | 0 | 0
CC(=O)c1ccc(-c2ccc(C(=O)N(C)Cc3nc4ccccc4c(=O)[nH]3)o2)cc1 | - | - | 0 | 0 | - | 0
O=c1[nH]c2cc3c(cc2cc1CN(Cc1cccs1)Cc1nnnn1Cc1ccco1)OCCO3 | 38 | 0 | 0 | 0 | 52 | -
CC1CN=C(NC(=O)c2cccc([N+](=O)[O-])c2)S1 (configuration not stated) | 0 | 0 | 0 | 41.5 | 0 | -
COc1ccc(N2CCN(C3CCCN(C(=O)c4cccc(C)n4)C3)CC2)cc1 (configuration not stated) | 0 | 0 | 0 | 0 | 0 | 0
O=C(C(Cl)c1ccccc1)N1CCOCC1 (configuration not stated) | 0 | 0 | 0 | 0 | 0 | 0
COc1ccc(C2Nc3ccccc3NC3=C2C(=O)CC(C)(C)C3)c(OC)c1OC (configuration not stated) | 0 | 0 | 0 | 0 | 0 | 98
COc1cc2cnc(-c3cccnc3)cc2cc1OC | - | - | 0 | 0 | - | 0
COc1ccccc1CC(=O)Nc1ccccc1O | 0 | 0 | 0 | 0 | 0 | 89
COc1ccc(S(=O)(=O)N(C)C)cc1NC(=O)CCNC(=O)c1ccco1 | 0 | 0 | 0 | 0 | 0 | 0
COc1ccc(-c2cc(C(=O)NN)[nH]n2)cc1OC | 0 | 0 | 0 | 0 | 0 | 98
CCN(CC)c1ccc(NC(=O)COC(=O)COc2ccccc2[N+](=O)[O-])cc1 | 0 | 0 | 0 | 0 | 0 | 99
COc1ccc(NC(=O)CSc2nnc(N)s2)c([N+](=O)[O-])c1 | 0 | 0 | 0 | 0 | 0 | 0
COC(=O)c1ccc2nc(-c3ccc(S(C)(=O)=O)cc3)cn2c1 | 0 | 0 | 0 | 0 | 0 | 0
Cc1ccc2c(c1)NC(c1cccs1)C1=C(CC(C)(C)CC1=O)N2 (configuration not stated) | 86 | 0 | 0 | 0 | 11 | -
Cc1ccnc(SCC(=O)c2cc3ccccc3o2)n1 | 0 | 0 | 0 | 0 | 0 | -
C[C@H]1CN([C@@H](C)CO)S(=O)(=O)c2ccc(Br)cc2O[C@@H]1CN(C)C(=O)C1CCOCC1 | - | - | - | 0 | - | -
CC(C)Cc1nnc(NC(=O)CCc2c[nH]c3ccccc23)s1 | 0 | 0 | 0 | 0 | 0 | 0
O=C(CCN1CCC2CCC(C2)C1)c1ccccc1 (configuration not stated) | - | - | - | 42.4 | - | -
O=C(CC1OC(=O)c2ccccc21)Nc1ccccc1N1CCOCC1 (configuration not stated) | 0 | 0 | 0 | 0 | 0 | 0
CCOC(=O)N1CCC(NC(=O)CS(=O)(=O)Cc2nc(-c3cccc(Cl)c3)oc2C)CC1 | 0 | 0 | 0 | 0 | 0 | 0
Cc1ccc(CNC(=O)CCNC(=O)N2CCn3c2nc2ccccc23)cc1 | 0 | 0 | 0 | 0 | 0 | 93.9
COc1ccc(OC)c(N=c2oc3c(OC)cccc3cc2C(=O)NCc2ccco2)c1 | 118 | 0 | 0 | 0 | 0 | 0
